Source: PubChem
This is a sample that favours compounds with a hit; in the whole collection about 7.8% have one here.
TSHR ag = agonists of human thyroid stimulating hormone receptor; P16473; Potency, µM (doses to about 57.1 µM), for the others: at the top dose activation, most hits filed as activators; HEK293-CNG-TSHR cells (CNG channel as cAMP sensor), membrane potential dye, cAMP; AID 926; hit rate 0.48% among 73,000; active = well fitted activation curve with a large enough effect in the main read-out, with a control signal flat, not every such curve was filed as active; inconclusive = small, poorly fitted or top-dose-only effect, or a change in a side signal; inactive = no such curve, though single readings can be large or run the other way; % of control where 0% means no effect;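 also: the control signal comes from parental cells without the receptor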
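HEK 293 cells stably expressing TSHR and a modified CNG channel, with CNG-only parental cells as counterscreen, were preloaded 60 min at room temperature with membrane potential dye containing 100 uM RO 20-1724. Compound exposure was 30 min, and depolarization was read as fluorescence at 590 nm.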
FLuc inh = inhibitors of firefly luciferase. P08659. purified firefly luciferase, luminescence, 8 min. Potency, µM (highest dose often 57.1 µM), for the others: top-dose activity change, negative = inhibition, usual class: inhibitors. hit rate 2.2% among 72,000; also: % is scaled to controls: 0 for no effect and ±100 for the full control effect; nearly all actives have a fitted effect of over 40% in size
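Substrate buffer containing 10 uM ATP (pH 7.2 imidazole, Mg2+, KCl, detergent, BSA) is dispensed, compound pinned in, then luciferase/luciferin detector mix added. After 8 min at ambient temperature, light output is measured.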
Tau filament bind = tau filament binding; recombinant tau filaments, thioflavin S fluorescence, 15 h; filaments grown with octadecylsulfate alongside compound; Potency, µM (titrated, usually from 57.1 µM), inactives show at the top dose activity change, negative = inhibition; hit rate 2% among 71,000; AID 596;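 also: % is scaled to controls: 0 for no effect and ±100 for the full control effect; actives lower thioflavin S fluorescence by blocking filaments or displacing dye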
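Thioflavine S fluorescence (ex 450, em 510 nm) reports filaments formed from 1 uM human tau plus 30 uM ODS over 15 h at 37 C (10 mM HEPES pH 7.4, 100 mM NaCl, 5 mM DTT); compounds displacing dye or blocking filaments lower signal.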
ALOX15 inhib = blocks human 15-lipoxygenase activity; Potency, µM (doses to about 57.1 µM), for the others: at the highest dose activity change, negative = inhibition, most hits filed as inhibitors; purified 15hLO-1, xylenol orange hydroperoxide absorbance; hit rate 1.4% among 74,000; also: % is scaled to controls: 0 for no effect and ±100 for the full control effect; nearly all actives have a fitted effect of over 55% in size
Target sequence (P16050 whole entry, looked up): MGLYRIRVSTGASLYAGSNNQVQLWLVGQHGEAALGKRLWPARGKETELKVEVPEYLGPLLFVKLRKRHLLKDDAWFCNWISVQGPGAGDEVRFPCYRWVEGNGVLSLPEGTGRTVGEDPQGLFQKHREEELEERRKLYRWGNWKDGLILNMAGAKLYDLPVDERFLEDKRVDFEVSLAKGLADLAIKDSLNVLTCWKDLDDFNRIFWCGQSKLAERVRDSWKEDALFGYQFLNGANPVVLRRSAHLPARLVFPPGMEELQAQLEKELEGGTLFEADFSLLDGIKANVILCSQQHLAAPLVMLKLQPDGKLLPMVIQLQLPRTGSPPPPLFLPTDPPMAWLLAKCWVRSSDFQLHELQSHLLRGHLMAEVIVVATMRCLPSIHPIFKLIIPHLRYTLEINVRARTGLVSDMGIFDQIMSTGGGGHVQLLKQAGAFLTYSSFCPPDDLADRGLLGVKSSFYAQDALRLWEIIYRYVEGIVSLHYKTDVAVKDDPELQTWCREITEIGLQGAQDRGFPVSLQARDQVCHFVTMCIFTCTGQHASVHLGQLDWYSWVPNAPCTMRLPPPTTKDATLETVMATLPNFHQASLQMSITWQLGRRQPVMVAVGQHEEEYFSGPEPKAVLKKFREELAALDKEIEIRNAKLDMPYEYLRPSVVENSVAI
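Compounds were preincubated 15 min at room temperature with 40 nM purified human enzyme (25 mM Hepes pH 7.5, 0.01% Triton X-100); 50 uM arachidonic acid reacted 6 min. Fe-xylenol orange detection, 30 min, absorbance ratio 573/405 nm.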
HEK293 cAMP cs = raises cAMP in parental HEK293 cells, TSHR agonist counter-screen; parental HEK293 CNG cAMP sensor, membrane potential fluorescence; Potency, µM (titrated, usually from 57.1 µM), inactives show at the highest dose activation, most hits filed as activators; hit rate 2.5% among 73,000; AID 938; also: % of control where 0% means no effect; nearly all actives have a fitted effect of over 55% in size
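Counterscreen for endogenous-receptor signalling: CNG-channel HEK 293 cells report cAMP rise by membrane depolarization. After 60 min dye equilibration with 100 uM RO 20-1724, compounds incubated 30 min before bottom-read fluorescence at 590 nm.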
PK Bst = alters activity of Bacillus stearothermophilus pyruvate kinase | Potency, µM | purified pyruvate kinase, luminescence ATP production; ribose 5-phosphate activator present at AC10 | hit rate 1.2% among 51,000 | AID 361; in the data active = potency below about 11 µM; inconclusive = mostly about 12 µM to 25 µM;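 the screen sought inhibitors and activators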;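 also: scaled between full activation by ribose 5 phosphate and full inhibition by luteolin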
* = called active by the depositor; i = inactive; u = inconclusive; x = no result shown; [ ] = another dose, or the depositor's remark. Unless noted, calls follow the shape of the dose curve; as a rule, active = well fitted curve in the direction sought with a large enough effect; inconclusive = small, poorly fitted or top-dose-only effect, or another doubt; inactive = no such curve, though single readings can be large; an effect the other way counts as inactive or inconclusive. Potency is read from the fitted curve at half-maximal effect.

SMILES	TSHR ag	FLuc inh	Tau filament bind	ALOX15 inhib	HEK293 cAMP cs	PK Bst
Clc1cccc(-c2nc(-c3ccccn3)no2)c1	u	2.5µM*	30%	0%	u	3.3*
O=C(CCN1CCc2ccccc2C1)Nc1ccccc1	8%[11.4 µM]	-1%	-17%[11.4 µM]	u	3%[11.4 µM]	x
CCCn1c(C)nc2c(NC3CCN(Cc4ccccc4)C3)nc(C)nc21 (stereo not drawn)	19%	x	1%	8%	21%	x
O=C(Oc1ccccc1)N1CCC[C@@]2(CCN(c3ncccn3)C2)C1	7%	1%[11.4 µM]	2%	1%	6%	x
COC(=O)c1ccc(C(NC(=O)OCc2ccccc2)/C(=C/[C@@H](C)C(=O)NCc2cc(C)n(C)n2)c2cccnc2)cc1 (stereo partly drawn)	-1%	x	-3%	3%	10%	x
COc1ccc2oc(C(=O)OCC(=O)c3ccc4c(c3)OCCO4)c(C)c2c1	u	-46%	0%	5%	20µM*	>57
COc1ccc(/C=C/C(=O)c2cccs2)cc1OC	x	x	x	-21%[25.6 µM]	x	x
COc1cc(C2N(c3ccccc3)CCN2c2ccccc2)cc(OC)c1OC	3.2µM*	-2%	-7%	2%	29%	x
Cc1cc(=O)[nH]c2cc3oc4ccccc4c3cc12	4%[11.4 µM]	1%[11.4 µM]	36%[11.4 µM]	-5%[11.4 µM]	4%[11.4 µM]	x
Cc1ccc(C2C3CSCC=C3C(C#N)=C(N)C2(C#N)C#N)cc1 (stereo not drawn)	25µM*	-2%	97%	25µM*	-2%	>57
CC(=O)Nc1cc(-c2ccccc2)ccc1O	-9%	0%	14%	-7%	-4%	x
CCOc1ccc(-c2cc(CCCC(=O)NCCCOC)no2)cc1	-2%	16µM*	16%	17%	29%	x
CCCC/C=C/C(NC(=O)C(C)(C)C)c1ccccc1 (stereo not drawn)	u	x	-13%	x	25µM*	x
CCCNc1ncnc2c1cnn2-c1ccc(OC)cc1	x	7.9µM*	x	x	x	u
O=C(Cn1nnc(-c2ccccc2-n2cnnn2)n1)NCc1ccccc1	1%	0%	0%	2%	-13%	>57
Nc1nc(Cl)nc2c1ncn2[C@@H]1O[C@@H](CO)[C@@H](O)[C@H]1O	u	0%	6%	7%	7.9µM*	x
CC(C)OC(=O)CSc1nnc(-c2ccc(Cl)cc2Cl)o1	5%	-6%	-1%	-3%	14%	>11
Cn1c(=O)c(-c2cc(F)cc(F)c2)nc2cnc(Oc3ccccc3)nc21	-27%	1%[11.4 µM]	13µM*	11%	-18%	x
CC(=O)c1ccc(N2CCCCCC2)c(F)c1	25%[11.4 µM]	-8%	0%[11.4 µM]	-4%[11.4 µM]	10%[11.4 µM]	x
CCn1c(=O)[nH]c2cc(Cl)c(Cl)cc21	16%	4%	u	-10%[25.6 µM]	0%	x
O=C(c1ccc2c3c(cccc13)CC2)N1CCN(c2ncccn2)CC1	29%	1%	6%	-25%	20%	6*
O=c1cc(-c2ccccc2)oc2cc(O[C@H]3O[C@H](CO)[C@@H](O)[C@H](O)[C@@H]3O)c(O)c(O)c12	0%	-1%[11.4 µM]	u	x	0%	x
O=C1C(=O)c2ccccc2C(O)=C1C(CCc1ccccc1)C1=C(O)c2ccccc2C(=O)C1=O	-9%[11.4 µM]	-5%[11.4 µM]	-14%[11.4 µM]	u	-18%[11.4 µM]	x
O=C(Nc1ccc2nccnc2c1)c1cnccn1	-4%	-7%	-1%	3%	5%	>57
COc1ccccc1CNc1ncncc1-c1ccc(N(C)C)cc1	6.3µM*	-3%[2.29 µM]	-13%	-16%	-10%	x
SMILES	TSHR ag	FLuc inh	Tau filament bind	ALOX15 inhib	HEK293 cAMP cs	PK Bst
Brc1cccc(-c2nnc(SCc3ccon3)n2-c2ccccc2)c1	59%	0%	35%	-6%	23%	x
Oc1c(C(c2cccs2)N2CCN(c3cccc(Cl)c3)CC2)sc2ncnn12 (stereo not drawn)	u	1%	2%	-4%	u	x
Cc1ccccc1-c1ccc2ncnc(NCc3cccs3)c2c1	u	1%[2.29 µM]	2%	32%	4µM*	x
c1ccc2nc3c(nc2c1)[nH]c1ccccc13	2%	16µM*	21%	-20%	6%	4.1*
Cn1nnc(-c2ccc(OCc3ccccc3F)cc2)n1	4%	25µM*	35%	2%	1%	>57
CCCCn1c2nc3ccccc3nc2c2c(=O)n(CCC(C)C)cnc21	11%	2%	-9%	-1%	7%	>57
c1nnc(NC2=NCCCCC2)s1	8%	-39%	13%	12%	-1%	>57
Cc1ccc(CNC(=O)c2ccccc2NC(=O)CSc2nnnn2C)cc1	6%	0%	-2%	3%	1%	>57
COc1ccccc1-c1nc(-c2ccncc2)no1	2%	20µM*	6%	-2%	3%	i
CCCCOc1cccc(C(=O)Nc2ccc(N3CCN(CC)CC3)cc2)c1	u	-3%	20µM*	-8%	-44%	>57
Cc1oc(/N=C/c2cccc3ccccc23)c(C#N)c1C	-3%[11.4 µM]	-5%	0.79µM*	u	-6%[11.4 µM]	x
COc1ccc(-n2nc3cc(C)c(NC(=O)c4cccnc4)cc3n2)cc1	u	2.5µM*	172%	5%	u	9.6*
Cc1cccc(CNc2cc(-c3ccoc3)ncn2)c1	16%	0%[2.29 µM]	-5%	-3%	15%	x
CN(C)C(=O)c1ccc(-c2ccc3ncnc(N(C)C)c3c2)cc1	9%	2%[2.29 µM]	-1%	0%	6%	x
CCOC(=O)N1CCC(NC(=O)c2cccc3c2C(=O)N(Cc2cccnc2)C3)CC1	x	2%	-3%	3%	4%	>57
Cc1cc(C(=O)CN2C(=O)C3CC=CCC3C2=O)c(C)n1-c1ccccc1 (stereo not drawn)	26%	4µM*	4%	-2%	26%	6*
Cc1cc(C(=O)CSc2nnc(-c3ccco3)o2)c(C)n1Cc1ccco1	u	-2%	34%	25µM*	u	>57
CC(=O)OCC1OC(C#Cc2ccccc2)C=CC1OC(C)=O (stereo not drawn)	-3%[11.4 µM]	x	x	-2%[11.4 µM]	0%[11.4 µM]	x
O=C(CSc1nnc(-c2ccc(Cl)cc2)o1)N1CCN(c2ccccc2)CC1	2%	-1%	13µM*	-17%	3%	>57
CC(C)Cn1c2nc3ccccc3nc2c2c(=O)n(CCN3CCOCC3)cnc21	11%	3%	25µM*	u	9%	>57
COc1cccc(-c2nc(-c3ccccn3)no2)c1OC	-2%	u	0%	8%	2%	i
Cc1ccc(Cl)cc1NC(=O)CC(O)(C(F)(F)F)C(F)(F)F	u	3%	-8%	-6%	6.3µM*	>57
CCOc1ccc(-c2cc(C(=O)N/N=C/c3ccc(O)c(OC)c3)[nH]n2)cc1	-8%	x	x	-28%	-12%	x
COc1ccc(OC)c2[nH]c(=O)c(CCNS(=O)(=O)c3ccccc3)cc12	19%	1%	0%	3%	20%	u
COc1cccc([C@@H]2Oc3ccc(OC)cc3/C(=N/O[C@@H](C)CN3CCCc4nc(C)c(C)cc43)[C@@H]2O)c1	u	0%[11.4 µM]	x	-7%[11.4 µM]	4µM*	x
